This is a sample that favours compounds with a hit; in the whole collection about 12% have one here.
CHX counter = Cycloheximide Counterscreen for Small Molecule Inhibitors of Shiga Toxin; cell reporter, cycloheximide protein synthesis inhibition counterscreen; max response, %; 300,000 compounds, 12% hits; in the data active = max response mostly above about 13%, no sharp cut-off; inactive = mostly below about 14%; note: read at 38.3 µM for the half of the compounds with a filed dose; 0% is about no effect
Lassa entry inh = qHTS for Inhibitors of binding or entry into cells for Lassa Virus | Lassa virus pseudotype entry inhibition, cell reporter | Potency, µM (series often up to 37.9 µM), for the others: at the top dose activity change, negative = inhibition, usual class: inhibitors | 300,000 compounds, 1.2% hits; calls by dose curve; tested in HEK293 cells; note: potency is the fitted concentration of half-maximal effect; % is set by controls: 0 for no effect and ±100 for the full control effect; nearly all actives have a fitted effect of over 50% in size
Marburg entry inh = qHTS for inhibitors of binding or entry into cells for Marburg Virus | Marburg virus pseudotyped entry inhibition, cell reporter | Potency, µM (top dose mostly 37.8 µM), inactives show at the top dose activity change, negative = inhibition, actives largely listed as inhibitors | 300,000 compounds, 1.8% hits | AID 540276, 2011; calls by dose curve; tested in HEK293 cells; note: potency is the fitted concentration of half-maximal effect; % is set by controls: 0 for no effect and ±100 for the full control effect
Shiga toxin inh = A qHTS for Small Molecule Inhibitors of Shiga Toxin; Vero cells, Shiga toxin protein synthesis inhibition reporter; inhibition, % at 38.7 µM; 290,000 compounds, 9.2% hits; AID 2315, 2010; in the data active = inhibition mostly above about 28%, no sharp cut-off; inactive = mostly below about 43%; note: 0% is about no effect
The depositor's hits bear a star; ? = inconclusive; nt = no result shown; + = active, no number; [ ] = remark or other dose.

SMILES	CHX counter	Lassa entry inh	Marburg entry inh	Shiga toxin inh
COC(=O)c1ccc(Cn2nnc3ccccc32)cc1	-3.3	12.2%[46.1 µM]	-11.0%[46.1 µM]	2.2
Cc1ccc(N/C=C/C(=O)c2ccccc2)cc1Br	54.0*	nt	nt	nt
NC(=O)c1cc([N+](=O)[O-])ccc1NCCc1ccccc1	+	nt	nt	1.3
O=C(CCSc1nnc2ccccn12)Nc1ccc2c(c1)OCO2	17.4	7.4%[46.1 µM]	-1.2%[46.1 µM]	21.7
CC(C)c1ccc(NC(=O)COc2ccc(C3SCCS3)cc2)cc1	-3.8	5.9%	?	18.3
C/C(=N\NC(=O)NC1CCCCC1)c1ccco1	11.8*	9.9%	?	22.9
CCCCNc1cccc2c1S(=O)(=O)N[C@H](Cc1ccccc1)CO2	nt	-4.4%[46.1 µM]	nt	nt
CC(C)[C@H](NC(=O)c1ccco1)C(=O)OCC(=O)N1CCc2ccccc21	14.4*	-28.6%	0.8%	73.2*
Cc1cc(C)c(CN2CCC(CO)(CCOc3ccccc3)CC2)cc1C	0.3	?	11.2µM*	-17.0
COc1ccccc1C(=O)N(C)c1nnc(-c2ccccc2)s1	37.1*	nt	nt	65.8*
CN(Cc1ccccc1)c1nc2c(c(=O)[nH]c(=O)n2C)n1CCCc1ccccc1	27.5*	?	?	41.0
COC(=O)c1nnn(-c2nonc2N)c1CSc1nc2ccccc2s1	21.0*	2.0%	-12.3%	27.3
CCOc1ccccc1NC(=O)Nc1ccc(Cl)cc1	75.6*	?	?	41.3*
O=C(CN1CCCCC1)Nc1nc(-c2ccc(Cl)cc2)cs1	-4.2	-25.4%[46.1 µM]	8.9%[46.1 µM]	-7.0
COc1cc(C(=O)O/N=C2/C=C(C)C(=O)C=C2C)cc(OC)c1OC	-1.4	3.9%[46.1 µM]	-6.1%[46.1 µM]	-5.9
COC(=O)c1c(C)nc(C)c2c(=O)oc3c(c12)CCCC3	nt	nt	13.0%	nt
Cc1ccc(NC(=O)Nc2cnccn2)cc1Cl	23.2*	-20.8%	?	70.0*
O=C(CCCOc1ccccc1)N1CCCCC1	54.8*	?	?	17.2
CCOC(=O)c1cnc2ccc(OCC)cc2c1NCc1ccccc1OC	-1.2	8.91µM*	?	9.0
CCn1cnc2cc(NCc3cccc(OC)c3O)ccc21	43.7*	-1.1%	-4.3%	111.7*
COc1ccc(S(=O)(=O)N2CCC(C(=O)Nc3cc(Cl)ccc3N3CCOCC3)CC2)cc1OC	nt	-6.1%	-8.4%[46.1 µM]	nt
CC(=O)NCCc1cc2ccc(C)c(C)c2[nH]c1=O	2.1	nt	nt	-2.2
CCN1CCN(Cc2ccc(NC(=O)Nc3ccccc3OC)cc2)CC1	35.0*	nt	nt	10.4*
COc1ccc(OC(=O)c2c(C)nn(-c3ccccc3)c2C)cc1	52.2*	9.4%	?	69.9*
Cc1cccc(-c2nc3c(s2)CCc2onc(-c4ccc(Br)cc4)c2-3)c1	-1.8	nt	nt	10.5
SMILES	CHX counter	Lassa entry inh	Marburg entry inh	Shiga toxin inh
C=CCn1c(COc2ccccc2F)nnc1SCC(=O)Nc1cc2oc3ccccc3c2cc1OC	-2.2	?	?	-15.3
CCCSc1nnc(NC(=O)Nc2ccc(C)cc2)s1	1.9	8.4%[46.1 µM]	?	17.3
COc1cc(-c2c(C#N)c(N)nc3c2CCCC3)ccc1O	-2.5	-10.5%	-27.4%	-5.8
O=[N+]([O-])c1ncccc1OCc1ccc(-c2ccccc2)cc1	18.7*	nt	18.2%[46.1 µM]	40.8
CCOC(=O)C1(Cc2ccc(OC)cc2)CCN(C(=O)c2cc(C)nn2C)CC1	13.9*	nt	nt	18.6
CC(=O)NCCN=C(C)c1sc2ccccc2c1O	24.4*	-0.8%	20.2%	+
COc1cccc(-n2cc(CNC(=O)C3CCC(=O)N(C4CC4)C3)cn2)c1 (centres undefined)	1.7	0.1%[46.1 µM]	1.0%[46.1 µM]	-2.3
Cc1cc(C)cc(NC(=O)Nc2c[nH]c(=O)[nH]c2=O)c1	nt	-0.2%[46.1 µM]	-1.3%[46.1 µM]	nt
O=C(CCN1C(=O)C2CCCCC2C1=O)Nc1nc(-c2ccccc2)cs1 (centres undefined)	17.1*	nt	nt	59.2
COc1ccc2c(c1)-c1nc(NC(=O)c3ccco3)sc1CC2	49.1*	-2.9%	?	121.2*
CCOc1ccc2nc(/N=C/c3c(C)[nH]n(-c4ccc(C)cc4)c3=O)sc2c1	32.9*	-3.5%	1.3%	33.3
Cc1cc(C)cc(NC(=O)Nc2cc(-c3ccccc3)nn2C)c1	8.1	4.3%[46.1 µM]	22.0%[46.1 µM]	10.8
O=C(CCCOc1ccc(Cl)cc1)N1CCCCC1	40.3*	10.4%	9.3%	85.5*
COc1ccc(/C=C2/C(=O)N(CC3CCCO3)C(=S)N2C)c(OC)c1 (centres undefined)	-2.8	?	-0.6%	1.2
CCSc1nc2ccccc2n1C(=O)/C=C/c1ccc(OC)c(OC)c1	13.2*	6.31µM*	?	-1.1
Cc1ccc2nc(NC(=O)c3ccc4c(c3)OCO4)sc2c1	62.3*	-20.9%	-8.5%	75.7*
CN(C)CCCN(C(=O)c1cc(-c2cccs2)nc2ccccc12)c1nc2c(F)cccc2s1	1.1	?	11.2µM*	-9.0
O=C(O)c1cc(-c2ccc(/C=N/N3C(=O)C4C5C=CC(CC5)C4C3=O)o2)ccc1Cl (centres undefined)	2.1	17.1%	2.2%[46.1 µM]	19.6
CS/C(N)=N/N=C/c1cc(Br)cc(Br)c1O	16.9*	nt	nt	64.7*
CCCSc1nc(N)nc(-c2cccs2)c1C#N	35.3*	10.2%	8.4%[46.1 µM]	84.3*
CCOC(=O)c1sc(=NC(=O)c2ccc(Cl)s2)n(C)c1C	31.1*	-0.5%	11.8%	58.8*
C/C=C/c1ccc(OCCn2nnc3ccccc32)c(OC)c1	35.2*	nt	nt	25.5
Cc1cccc(C(=O)N/N=C/c2ccc(OCC(=O)N3CCCCC3)cc2)c1	3.9	5.6%	26.2%	23.4
Cn1cc(CCC(=O)N2CCCC(CCC(=O)NCc3ccc(F)c(F)c3)C2)cn1 (centres undefined)	17.1*	nt	nt	43.2*
O=C(NN1CCOCC1)C12CC3CC(CC(C3)C1)C2	-2.3	-0.7%	24.2%	-19.8
SMILES	CHX counter	Lassa entry inh	Marburg entry inh	Shiga toxin inh
Cc1ccc(OCCOc2cccc(Br)c2)c([N+](=O)[O-])n1	40.0*	13.8%	?	96.0*
Cc1ccc(S(=O)(=O)N(C)c2ccccc2C(=O)Nc2ccc3c(c2)OCCO3)cc1	-0.8	nt	nt	9.8
O=C(NCCc1ccccc1)c1ccc(Cl)cc1[N+](=O)[O-]	27.4*	nt	nt	67.3*
Cc1cc2n(n1)C(c1cn(-c3ccccc3)nc1C)Nc1ccccc1-2 (centres undefined)	3.6	19.3%	9.5%	6.4
O=C(/C=C/c1ccccc1)c1ccc2c(c1)OCCCCO2	42.8*	?	?	41.4*
O=C(OCC1CC(c2ccccc2Cl)=NO1)c1ccc(Br)cc1 (centres undefined)	19.9*	?	?	39.9
COc1ccc(OC)c(Nc2cc(C)c3ccccc3n2)c1	-3.9	nt	nt	-7.2
CC(NC(=O)c1ccccc1NC(=O)CN1CCc2ccccc2C1)c1ccccc1 (centres undefined)	-2.4	?	?	-5.4
CC(NS(=O)(=O)c1ccc2c(c1)c(=O)n(C)c(=O)n2C)C(=O)NC1CCCCC1 (centres undefined)	-3.3	nt	nt	-8.3
c1ccc(COn2nnc3ccccc32)c(COn2nnc3ccccc32)c1	-0.5	-1.3%	?	-6.4

Source: PubChem (National Center for Advancing Translational Sciences (NCATS))
